AC50 and outcome data for eleven compounds are collected here from PubChem BioAssay (EPA / NIEHS).

Records with an inconclusive call do not appear. Activity calls are given as the source filed them. Rule for the calls: active = hit-call score of the fitted dose curve at least 0.9, where 1 is the maximum; inconclusive = response in the unintended direction; inactive = score below 0.9.

Sequence of guinea pig Serotonin, 5-Hydroxytryptamine Receptor 4 (5HT4), HTR4 (gene 100135548) (O70528 whole entry, looked up): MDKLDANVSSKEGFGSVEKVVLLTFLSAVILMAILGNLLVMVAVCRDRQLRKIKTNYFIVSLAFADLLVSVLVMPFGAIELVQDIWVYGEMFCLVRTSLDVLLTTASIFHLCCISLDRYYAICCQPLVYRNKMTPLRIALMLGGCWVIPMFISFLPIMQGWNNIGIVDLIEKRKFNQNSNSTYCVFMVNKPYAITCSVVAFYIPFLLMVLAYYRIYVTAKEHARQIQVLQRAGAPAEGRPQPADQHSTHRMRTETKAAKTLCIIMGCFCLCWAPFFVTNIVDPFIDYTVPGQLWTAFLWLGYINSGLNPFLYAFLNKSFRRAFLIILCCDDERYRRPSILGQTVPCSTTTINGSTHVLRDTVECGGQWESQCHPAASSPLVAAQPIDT

The assay concerns the target guinea pig Serotonin, 5-Hydroxytryptamine Receptor 4 (5HT4), HTR4 (gene 100135548) (UniProt O70528). Nature of the assay: NVS_GPCR_g5HT4: NovaScreen (NVS) G Protein-Coupled Receptor Assay for guinea pig Serotonin, 5-Hydroxytryptamine Receptor 4 (5HT4) (AID 2283294). Here is the method: NVS_GPCR_g5HT4 is a biochemical, single-readout assay that uses extracted gene-proteins from Guinea pig striatal membranes in a tissue-based cell-free assay. Measurements were taken 1 hour after chemical dosing in a 48-well plate.NVS_GPCR_g5HT4 is one of one assay component(s) measured or calculated from the NVS_GPCR_g5HT4 assay. It is designed to make measurements of radioligand binding, a form of binding reporter, as detected with scintillation counting signals by Filter-based radiodetection technology.Data from the assay component NVS_GPCR_g5HT4 was analyzed into 1 assay endpoint. This assay endpoint, NVS_GPCR_g5HT4, was analyzed in the positive analysis fitting direction relative to DMSO as the negative control and baseline of activity. Using a type of binding reporter, loss-of-signal activity can be used to understand changes in the binding as they relate to the gene Htr4. Furthermore, this assay endpoint can be referred to as a primary readout, because the performed assay has only produced 1 assay endpoint. To generalize the intended target to other relatable targets, this assay endpoint is annotated to the gpcr intended target family, where the subfamily is rhodopsin-like receptor.
Binding assays used specific radioligands (tritiated, iodinated) with non-radioactive competitive displacement ligands in agonist or antagonist protocols (as indicated) and various reference compounds and inhibitors to titrate specific binding to receptors and transporters. Most enzyme assays (CYPs, kinases, phosphatases, proteases, HDACs) used recombinant protein and specific substrates (fluorescence mostly, some colorimetric and radioactive) and inhibitors, followed by a biochemical separation of substrate and product. All assays for the biochemical HTS were initially run in duplicate at a single concentration (10 uM for CYP450 assays and 25 uM for all others). […] Each assay was run with positive and negative controls, and concurrent controls on every plate. The follow-up (secondary) screen tested active chemical-pairs in concentration series, as well as a few additional assays not tested in the primary screen, some selected negative inactives, and several cases re-run in the concentration series for confirmatory purposes.
Regarding `CCN(C(=O)c1cc(C)cc(OC[C@H](C)Nc2ccncc2)c1)C(C)C`, the concentration at half-maximal activity (AC50) was 3.35 µM (active).
Regarding `CCCN(C1CCN(C(=O)C2CCNCC2)CC1)[C@@H]1CCc2ccc(OC)cc2C1`, the half-maximal activity concentration (AC50) is 8.99 µM (active).
In the case of `Nc1ccc(Nc2ccccc2)cc1`, the half-maximal activity concentration (AC50) was 31.6 µM (active).
The same measure, in the same setting: the result for `CC[C@H]1CC[C@H](NCc2cc3c(cc2OC)[C@H]2C[C@H]2C(=O)N3C)[C@H](c2ccccc2)N1` reads 14.2 µM (active).
For `CNS(=O)(=O)c1cc(C(=O)N2CCC(CCN3C4CCC3CC(n3c(C)nc5ccccc53)C4)(c3cccc(F)c3)CC2)c(Cl)cc1F` (stereo unspecified), the result was inactive.
For the compound `CCn1nc(Cc2ccccc2)cc1C1CCN(C[C@H]2C[C@H](N(C)[C@@H](C(=O)O)C(C)C)C[C@@H]2c2cccc(F)c2)CC1`, the AC50 was 25 µM (active).
Take `Cc1[nH]cnc1C[C@H]1CCc2c(C)c3ccccc3n2C1=O`: the half-maximal activity concentration (AC50) is 6.64 µM (active).
For `CCOC(=O)c1ccc(C2CCC(NC[C@H](O)COc3ccc(O)c(NS(C)(=O)=O)c3)CC2)cc1` (stereo partly specified), the half-maximal activity concentration (AC50) is 2.57 µM (active).
On to `CCCCCCc1ccc(O)cc1O`, for which the AC50 was 36.6 µM (active).
Consider `Oc1ccc2c(c1)-c1ccccc1C2`, for which the AC50 is 6.87 µM (active).
On the same count and under the same terms, the result for `COc1cccc(-c2ccc(/C=C\CN3CCCCCC3)cc2Cl)c1` reads 12.1 µM (active).
